The text below walks through data of ChEMBL document CHEMBL3988442, “University of Dundee, Small-Polar-MMV Screening Library” (2021).

What all share (parameters): scale not given: direction of the effect not stated beside the values
For assay [1], the target named is Protein translocase subunit SecA (Escherichia coli (strain K12)) (UniProt P10408). Kind of assay: Assay to Identify E. coli SecA ATPase Inhibitors. The conditions noted are these: 30 µM. Type of assay: functional.
The target of assay [2] is T1, Ubiquitin-activating enzyme e1, putative (Leishmania donovani (strain BPK282A1)) (UniProt E9BSI1).
T1 sequence (whole entry): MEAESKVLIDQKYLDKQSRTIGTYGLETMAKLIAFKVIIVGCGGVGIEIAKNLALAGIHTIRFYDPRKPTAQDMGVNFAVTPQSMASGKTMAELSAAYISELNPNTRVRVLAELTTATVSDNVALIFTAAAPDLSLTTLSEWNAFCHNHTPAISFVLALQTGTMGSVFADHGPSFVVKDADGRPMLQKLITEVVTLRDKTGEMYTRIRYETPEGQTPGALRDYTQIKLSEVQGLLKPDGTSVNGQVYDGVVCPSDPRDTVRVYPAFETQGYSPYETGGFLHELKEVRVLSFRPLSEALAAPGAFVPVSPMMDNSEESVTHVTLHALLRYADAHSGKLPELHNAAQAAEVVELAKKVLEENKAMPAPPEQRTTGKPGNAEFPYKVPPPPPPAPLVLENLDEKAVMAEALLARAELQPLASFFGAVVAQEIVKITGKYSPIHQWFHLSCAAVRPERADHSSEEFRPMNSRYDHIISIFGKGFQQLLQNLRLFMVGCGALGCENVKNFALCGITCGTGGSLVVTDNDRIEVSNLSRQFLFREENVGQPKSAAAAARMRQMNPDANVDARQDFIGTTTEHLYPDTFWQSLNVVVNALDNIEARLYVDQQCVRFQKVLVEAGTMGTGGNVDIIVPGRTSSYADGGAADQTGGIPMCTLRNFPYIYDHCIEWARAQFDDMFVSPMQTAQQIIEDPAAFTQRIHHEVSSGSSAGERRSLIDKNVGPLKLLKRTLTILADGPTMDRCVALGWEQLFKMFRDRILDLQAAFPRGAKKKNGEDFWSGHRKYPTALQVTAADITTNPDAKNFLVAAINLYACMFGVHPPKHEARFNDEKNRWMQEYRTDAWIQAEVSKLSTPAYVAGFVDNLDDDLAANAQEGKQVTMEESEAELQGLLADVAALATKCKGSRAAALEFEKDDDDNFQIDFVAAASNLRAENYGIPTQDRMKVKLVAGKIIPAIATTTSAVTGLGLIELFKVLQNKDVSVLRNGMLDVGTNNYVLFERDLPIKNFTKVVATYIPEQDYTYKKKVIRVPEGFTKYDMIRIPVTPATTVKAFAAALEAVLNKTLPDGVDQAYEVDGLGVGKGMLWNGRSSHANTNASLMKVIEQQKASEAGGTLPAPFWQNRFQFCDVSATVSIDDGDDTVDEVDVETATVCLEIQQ
Kind of assay: Leishmania donovani Ubiquitin Activating Enzyme (LdE1). Type of assay: functional. Conditions: 30 µM.

Assay [3] addresses AMP-activated protein kinase, AMPK (Homo sapiens) (UniProt P54646+O43741+P54619+Q9UGJ0+Q9Y478+Q13131+Q9UGI9). Kind of assay: AMP-dependent Kinase enzyme assay. An in vitro enzyme assay that detects ADP turnover that is directly proportional to AMPK activity. This uses naive AMPK that is activated during the assay with MK-8722. The class given is functional. Conditions: 30 µM.

Assay [4] addresses Sialic acid-binding Ig-like lectin 9 (Homo sapiens) (UniProt Q9Y336). Kind of assay: Hs-Siglec9 ALPHAscreen SOP 20170721. Conditions: 10 µM.
Assay [5] has as its system Trypanosoma cruzi. Kind of assay: Trypanosoma cruzi phosphomannomutase and mannose-1-phosphate guanylyltransferase assay. Type of assay: functional. The conditions noted are these: 10 µM.
In assay [6] the target is T2, Arginase-2, mitochondrial (Homo sapiens) (UniProt P78540).
T2 sequence (whole entry): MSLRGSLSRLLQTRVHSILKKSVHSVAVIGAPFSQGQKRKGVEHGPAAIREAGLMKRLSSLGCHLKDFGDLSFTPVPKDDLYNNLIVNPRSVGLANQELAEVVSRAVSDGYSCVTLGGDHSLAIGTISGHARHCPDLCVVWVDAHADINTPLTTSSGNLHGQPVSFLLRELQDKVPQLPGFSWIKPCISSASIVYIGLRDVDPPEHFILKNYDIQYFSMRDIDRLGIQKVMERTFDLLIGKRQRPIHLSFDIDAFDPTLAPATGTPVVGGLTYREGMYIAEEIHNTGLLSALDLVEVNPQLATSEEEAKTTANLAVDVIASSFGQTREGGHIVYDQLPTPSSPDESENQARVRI
Kind of assay: in vitro enzyme assay to detect the production of urea directly proportional to the activity of Arginase II. Note: in the data most compounds retested in dose-response had high values. The class given is functional. Conditions: 33.3 µM.

Assay [7] has as its target T3, Proteasome subunit beta (Trypanosoma cruzi) (UniProt O96673).
T3 sequence (whole entry): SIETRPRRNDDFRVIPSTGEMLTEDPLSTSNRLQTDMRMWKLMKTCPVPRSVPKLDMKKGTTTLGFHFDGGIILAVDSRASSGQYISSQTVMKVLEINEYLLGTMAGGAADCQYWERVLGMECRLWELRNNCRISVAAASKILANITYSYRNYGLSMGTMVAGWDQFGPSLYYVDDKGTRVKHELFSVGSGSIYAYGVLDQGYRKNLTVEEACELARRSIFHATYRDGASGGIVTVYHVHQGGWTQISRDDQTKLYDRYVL
Kind of assay: Trypanosoma cruzi proteasome chymotrypsin-like activity (TcProtChymo) assay. Note: in the data most compounds retested in dose-response had high values. Type of assay: functional. Conditions: 9.37 µM.

The species named for assay [8] is Homo sapiens. Kind of assay: To identify inhibition of the IFN signalling (Jak-Stat) pathway via expression of an eGFP reporter gene under the control of an IFN-stimulated response element (ISRE) containing MxA promoter. The class given is functional. The conditions noted are these: 30 µM.
Assay [9] deals with T4, Tyrosyl-tRNA synthetase, putative (Trypanosoma cruzi (strain CL Brener)) (UniProt Q4DSP6).
T4 sequence (whole entry): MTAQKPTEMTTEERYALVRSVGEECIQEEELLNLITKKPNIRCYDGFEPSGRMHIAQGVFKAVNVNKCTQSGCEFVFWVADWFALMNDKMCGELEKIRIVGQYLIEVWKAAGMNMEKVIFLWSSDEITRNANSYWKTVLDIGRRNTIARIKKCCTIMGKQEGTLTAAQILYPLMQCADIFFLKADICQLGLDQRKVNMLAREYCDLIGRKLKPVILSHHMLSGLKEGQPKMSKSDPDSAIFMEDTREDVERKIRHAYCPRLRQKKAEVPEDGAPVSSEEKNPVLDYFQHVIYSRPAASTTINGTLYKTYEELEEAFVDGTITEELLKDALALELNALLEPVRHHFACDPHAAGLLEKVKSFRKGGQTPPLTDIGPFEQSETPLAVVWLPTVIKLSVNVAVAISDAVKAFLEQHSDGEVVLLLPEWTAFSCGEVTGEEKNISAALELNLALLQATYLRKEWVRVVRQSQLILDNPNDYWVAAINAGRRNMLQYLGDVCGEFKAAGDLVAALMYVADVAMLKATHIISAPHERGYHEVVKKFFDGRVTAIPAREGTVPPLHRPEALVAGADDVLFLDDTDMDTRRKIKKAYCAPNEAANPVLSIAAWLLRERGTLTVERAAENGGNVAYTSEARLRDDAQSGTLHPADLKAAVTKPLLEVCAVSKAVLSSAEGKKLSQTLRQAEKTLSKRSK
Kind of assay: Trypanosoma cruzi tyrosyl tRNA synthetase (TcYRS) _High Tyrosine SOP. Note: in the data most compounds retested in dose-response had high values. Type of assay: functional. Conditions: 30 µM.

The target in assay [10] is T4, Tyrosyl-tRNA synthetase, putative (Trypanosoma cruzi (strain CL Brener)). Kind of assay: Trypanosoma cruzi tyrosyl tRNA synthetase (TcYRS) SOP. Conditions: 30 µM. Type of assay: functional.
Assay [11] concerns the target Chromo domain-containing protein 1 (Saccharomyces cerevisiae (strain ATCC 204508 / S288c) (Baker's yeast)) (UniProt P32657). Kind of assay: ScCHD-1 Enzyme Inhibition Assay. Note: in the data most compounds retested in dose-response had high values. The conditions noted are these: 30 µM. The class given is functional.

Each structure is given as a SMILES string. For some of these results: Entries with a potency or affinity are not part of this list.

Sequence of Protein translocase subunit SecA (Escherichia coli (strain K12)) (P10408 whole entry): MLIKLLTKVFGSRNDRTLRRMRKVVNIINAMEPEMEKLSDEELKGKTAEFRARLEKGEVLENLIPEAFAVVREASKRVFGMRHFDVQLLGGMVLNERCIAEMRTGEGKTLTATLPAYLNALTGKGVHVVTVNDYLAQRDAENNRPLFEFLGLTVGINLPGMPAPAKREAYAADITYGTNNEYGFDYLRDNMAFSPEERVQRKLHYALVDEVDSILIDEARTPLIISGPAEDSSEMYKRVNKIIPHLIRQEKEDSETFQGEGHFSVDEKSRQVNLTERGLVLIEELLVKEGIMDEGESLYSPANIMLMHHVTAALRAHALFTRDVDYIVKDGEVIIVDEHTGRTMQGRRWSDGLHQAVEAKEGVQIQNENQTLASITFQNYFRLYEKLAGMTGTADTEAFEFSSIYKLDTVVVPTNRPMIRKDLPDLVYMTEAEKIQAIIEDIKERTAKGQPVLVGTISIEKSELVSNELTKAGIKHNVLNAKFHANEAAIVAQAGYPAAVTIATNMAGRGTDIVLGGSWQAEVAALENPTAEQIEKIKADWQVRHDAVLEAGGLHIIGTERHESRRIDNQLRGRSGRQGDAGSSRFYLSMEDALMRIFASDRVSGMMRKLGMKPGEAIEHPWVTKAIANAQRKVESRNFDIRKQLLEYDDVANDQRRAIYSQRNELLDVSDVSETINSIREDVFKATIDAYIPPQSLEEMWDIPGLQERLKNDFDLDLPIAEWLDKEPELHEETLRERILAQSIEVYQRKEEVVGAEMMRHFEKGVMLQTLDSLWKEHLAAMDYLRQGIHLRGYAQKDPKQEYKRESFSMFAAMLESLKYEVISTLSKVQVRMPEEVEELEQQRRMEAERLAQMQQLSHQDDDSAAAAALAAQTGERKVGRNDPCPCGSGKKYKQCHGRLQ
Sequence of Chromo domain-containing protein 1 (Saccharomyces cerevisiae (strain ATCC 204508 / S288c) (Baker's yeast)) (P32657 whole entry, the tested form may be a part): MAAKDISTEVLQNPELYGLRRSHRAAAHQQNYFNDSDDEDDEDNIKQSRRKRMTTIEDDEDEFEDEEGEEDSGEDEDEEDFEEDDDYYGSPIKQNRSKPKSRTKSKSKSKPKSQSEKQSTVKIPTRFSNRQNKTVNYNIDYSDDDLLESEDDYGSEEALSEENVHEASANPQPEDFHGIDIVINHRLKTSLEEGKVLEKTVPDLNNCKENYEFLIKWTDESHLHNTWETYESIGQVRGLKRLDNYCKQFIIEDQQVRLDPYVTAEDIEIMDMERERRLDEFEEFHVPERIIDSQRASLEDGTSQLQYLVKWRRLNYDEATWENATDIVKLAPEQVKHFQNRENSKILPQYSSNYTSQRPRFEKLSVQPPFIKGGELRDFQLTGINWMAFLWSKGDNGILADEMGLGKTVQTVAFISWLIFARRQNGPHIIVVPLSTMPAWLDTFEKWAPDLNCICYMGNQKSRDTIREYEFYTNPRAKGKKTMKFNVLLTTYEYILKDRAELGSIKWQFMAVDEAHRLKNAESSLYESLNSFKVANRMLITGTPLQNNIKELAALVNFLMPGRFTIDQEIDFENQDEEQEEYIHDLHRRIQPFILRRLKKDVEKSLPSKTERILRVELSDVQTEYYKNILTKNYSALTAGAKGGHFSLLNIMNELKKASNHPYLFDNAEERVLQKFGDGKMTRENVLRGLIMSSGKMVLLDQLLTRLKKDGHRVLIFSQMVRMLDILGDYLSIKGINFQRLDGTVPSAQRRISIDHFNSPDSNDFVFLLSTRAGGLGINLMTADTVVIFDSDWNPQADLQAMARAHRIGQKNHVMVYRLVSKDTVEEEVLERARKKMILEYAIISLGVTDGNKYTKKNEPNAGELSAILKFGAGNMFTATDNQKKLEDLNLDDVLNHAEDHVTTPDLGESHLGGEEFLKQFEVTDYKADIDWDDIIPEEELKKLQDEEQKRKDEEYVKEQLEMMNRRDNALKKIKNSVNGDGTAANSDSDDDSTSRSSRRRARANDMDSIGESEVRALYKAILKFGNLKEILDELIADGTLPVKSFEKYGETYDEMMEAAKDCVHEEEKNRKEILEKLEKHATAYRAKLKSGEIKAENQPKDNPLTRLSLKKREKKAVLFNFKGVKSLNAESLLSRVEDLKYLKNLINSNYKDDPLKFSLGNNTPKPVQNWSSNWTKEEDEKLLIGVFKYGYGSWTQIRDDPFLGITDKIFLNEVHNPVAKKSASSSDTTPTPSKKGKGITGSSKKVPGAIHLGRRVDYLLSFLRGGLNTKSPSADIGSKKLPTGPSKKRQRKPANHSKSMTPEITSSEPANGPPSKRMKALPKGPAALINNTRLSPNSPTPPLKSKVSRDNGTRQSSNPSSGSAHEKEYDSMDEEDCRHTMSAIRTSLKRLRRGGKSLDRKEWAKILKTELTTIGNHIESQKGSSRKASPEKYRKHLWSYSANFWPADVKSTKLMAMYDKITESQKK
Sequence of Sialic acid-binding Ig-like lectin 9 (Homo sapiens) (Q9Y336 whole entry): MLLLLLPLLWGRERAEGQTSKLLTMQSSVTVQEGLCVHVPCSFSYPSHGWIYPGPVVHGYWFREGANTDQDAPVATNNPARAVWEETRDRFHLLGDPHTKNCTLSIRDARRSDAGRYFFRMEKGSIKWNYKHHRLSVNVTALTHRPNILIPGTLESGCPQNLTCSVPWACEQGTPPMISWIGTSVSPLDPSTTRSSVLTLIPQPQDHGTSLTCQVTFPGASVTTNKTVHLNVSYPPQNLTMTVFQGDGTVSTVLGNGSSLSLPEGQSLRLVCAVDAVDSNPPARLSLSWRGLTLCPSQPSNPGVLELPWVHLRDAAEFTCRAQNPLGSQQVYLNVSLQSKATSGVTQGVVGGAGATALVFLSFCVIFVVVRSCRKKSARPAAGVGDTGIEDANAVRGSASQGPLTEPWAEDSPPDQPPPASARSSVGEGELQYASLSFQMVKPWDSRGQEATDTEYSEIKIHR

Turning to `CNC(=O)C1Cn2ccnc2C2(CCN(Cc3cccc(C)n3)CC2)O1` (stereo unspecified), the Percent Effect in assay [1] is -2.65%; in assay [2], 2.7%; in assay [3], 2.26%; in assay [4] it was -4.02%; in assay [5] it was -6.35%; in assay [6], -8.6%. Moreover, the Percent Effect in assay [7] is 9.41%; in assay [8], 0.488%; in [9] it was 4.32%; in [10], 10.3%; in assay [11], 0.265%.

For `COCCNC(=O)CCc1c(C)nn(-c2nc(C)c(C)c(=O)[nH]2)c1C`, the Percent Effect is 0.376% in assay [1]; 7.79% in assay [2]; -3.21% in assay [3]; -3.83% in [4]; -7% in assay [5]; 23.9% in assay [6]. The Percent Effect was 8.01% in assay [7]; 4.73% in assay [8]; 8.47% in assay [9]; 14.1% in [10]; -7.76% in assay [11].

Regarding `Cc1cc(C)cc(OCCC(=O)N2CCCC(n3cncn3)C2)c1` (stereo unspecified), the Percent Effect in assay [1] was -0.911%; in [2], -8.11%; in assay [3], 0.29%; in assay [4], 4.17%; in [5] it was 8.08%; in assay [6], -5.73%. Further, the Percent Effect in [7] was -5.21%; in assay [8], 4.81%; in [9] it was 0%; in assay [10], 3.66%; in [11] it was 1.95%.

As for `CNC(=O)CCNC(=O)c1cccc(Cn2nc(C)cc2C)c1`, the Percent Effect is -1.98% in [1]; 4.17% in assay [2]; 1.31% in assay [3]; 2.11% in assay [4]; 5.15% in assay [5]; -3.09% in [6]. Moreover, the Percent Effect in assay [7] is 10.7%; in assay [8], 15.9%; in assay [9], 6.32%; in assay [10], 7.69%; in [11] it was -5.17%.

With `CS(=O)(=O)N1CCc2c(cccc2NC(=O)CC(F)(F)F)C1`, the Percent Effect is -3.17% in assay [1]; 5.26% in assay [2]; 4.53% in assay [3]; -1.3% in [4]; -2.04% in assay [5]; 0% in assay [6]. Further, the Percent Effect in assay [7] is 11.8%; in assay [8] it was -9.3%; in assay [9], 4.25%; in [10], 10.4%; in assay [11] it was -6.43%.

Take `O=C(c1cc[nH]n1)N1CCC(Nc2cccnn2)CC1`: the Percent Effect in [1] is -5.6%; in [2], 7.79%; in [3], 1.01%; in [4], -11.8%; in assay [5], 8.52%; in [6], -2.74%. Also, the Percent Effect in [7] is 9.62%; in [8], 5.31%; in [9], 6.67%; in assay [10], 11.8%; in [11], -18.4%.

Take `CCOC(=O)c1c(NC(=O)CN2CCN(C(C)=O)CC2)sc2c1CCC2`: the Percent Effect was -3.66% in [1]; 7.89% in assay [2]; 9.52% in [3]; 4.99% in assay [4]; -0.0974% in assay [5]; -1.18% in assay [6]. Besides, the Percent Effect in assay [7] was 7%; in [8], -11.1%; in assay [9], 4.25%; in assay [10], 13%; in assay [11], -4.6%.

With `Cc1cc(C(=O)N2C[C@@H]3[C@@H](C2)OCC(=O)N3CC2CC2)no1`, the Percent Effect is -1.71% in [1]; -31.2% in assay [2]; 5.62% in assay [3]; 6.36% in [4]; -6.98% in assay [5]; -16.6% in assay [6]. Besides, the Percent Effect in assay [7] was 4.49%; in [8], 6.95%; in assay [9], -54.8%; in [10], -90.1%; in assay [11], 0.00283%.

Regarding `COCC1CN(Cc2cc(C)on2)Cc2cn(C)nc21` (stereo unspecified), the Percent Effect is -1.68% in assay [1]; 8% in assay [2]; 1.48% in assay [3]; 12.2% in assay [4]; -0.965% in assay [5]; -24.2% in assay [6]. For the same compound, the Percent Effect in [7] was 9.06%; in assay [8], -11%; in assay [9] it was 6.25%; in assay [10], 10%; in assay [11], -4.54%.

On to `Cn1ncc2c1NC(=O)CC2c1ccc(Cl)cc1Cl` (stereo unspecified), for which the Percent Effect in [1] is -0.731%; in assay [2] it was 2.63%; in assay [3] it was 4.33%; in assay [4] it was 1.29%; in [5], -8.67%; in assay [6] it was -1.18%. For the same compound, the Percent Effect in assay [7] was 11.8%; in [8], 18%; in [9], 0%; in [10], 2.6%; in assay [11], -4.32%.

As for `Cc1nn(C(C)C)c(C)c1NC(=O)c1ccncc1`, the Percent Effect in assay [1] was -2.46%; in [2], 16.4%; in [3], -7.09%; in [4], 5.06%; in assay [5], 5.56%; in assay [6] it was 0.399%. In addition, the Percent Effect is 16.5% in assay [7]; -7.45% in assay [8]; 10.4% in assay [9]; 11.1% in [10]; -7.44% in assay [11].
